Screens (PubChem BioAssay)
MITF TRPM1 HTS: MITF TRPM1 promoter activation in melanoma cells; SK-MEL-5 TRPM1-promoter luciferase, 24 h; % of positive control, neutral wells = 0; 300,000 tested, 0.75% active; activation, % at 12.5 µM; AID 588334;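 active = mean activation of at least 80% with every replicate also reaching 80%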
Wnt act: activates Wnt/beta-catenin signaling in a reporter cell assay. 300,000 tested, 1.2% active. activator, plate reader. activation, % at 9.35 µM; in the data active = activation above about 30%, passing the limit was not always enough
PAX8 reporter: PAX8 transcriptional activity inhibition; 360,000 tested, 1.2% active; inhibition, % at 12.6 µM; RMG-I TPO-luciferase reporter, SteadyGlo, 24 h;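 active = mean replicate inhibition at least 60% with every replicate also reaching 60%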;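 also: luciferase light reporting Pax8 driven TPO promoter activity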
EWS-Fli inh: EWS/Fli transcriptional activity inhibition; 350,000 tested, 0.67% active; inhibition, % at 12.6 µM; A673 NR0B1-luciferase reporter, viability-normalised;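 active = mean inhibition of at least 50% after viability correction, with every replicate also passing that limit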;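 also: firefly luciferase signal divided by Alamar Blue viability fluorescence both relative to DMSO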
esBAF inh: SWI/SNF esBAF complex inhibition | 350,000 tested, 2% active | reporter increase, % at 12.5 µM | mouse ES cells, Bmi1-luciferase knock-in reporter, 24 h; 100% = twice the neutral-well signal; in the data active = activation above about 40%;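 also: a rise in the Bmi1 reporter signal indicates esBAF inhibition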
MITF TRPM1 inh: reduces MITF-dependent TRPM1 promoter luciferase signal. SK-MEL-5 TRPM1 promoter luciferase, 24 h. inhibition, % at 12.5 µM. 330,000 tested, 0.83% active. AID 488899;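 active = mean inhibition across replicates of 60% or more, whatever share of single replicates reaches that level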
Each line names hits and unclear results; the compound was inactive in the other large screens. Hits are enriched below; roughly 4% of the tested compounds scored in any of these assays.

COc1ccc(NN=Nc2ccc([N+](=O)[O-])cc2)cc1	MITF TRPM1 HTS 99, esBAF inh 49
O=C(O)c1ccc(N/C(=N\S(=O)(=O)c2ccc(Cl)cc2)c2ccccc2)cc1	none
Cc1ccccc1C(=O)Nc1cccc(C(=O)N/N=C/c2ccc3c(c2)OCO3)c1	esBAF inh 43
C[C@@H]1CCCCO[C@@H](CN(C)Cc2ccc(C(F)(F)F)cc2)[C@@H](C)CN([C@H](C)CO)C(=O)c2cc(NC(=O)Nc3ccc(C(F)(F)F)cc3)ccc2O1	none (no result: MITF TRPM1 HTS, Wnt act, MITF TRPM1 inh)
COc1ccccc1-c1nc(-c2ccccn2)no1	EWS-Fli inh 73
CC(=O)N1[C@H](CO)[C@H](c2ccc(C3=CCCC3)cc2)[C@@H]1CNC(=O)CN(C)C	none (no result: MITF TRPM1 HTS, Wnt act, MITF TRPM1 inh)
COc1ccc2c3c([nH]c2c1)[C@@H](CO)N(C(=O)C1CCCCC1)CC31CCN(C(=O)c2ccncc2)CC1	none (no result: MITF TRPM1 HTS, Wnt act, esBAF inh, MITF TRPM1 inh)
